Calls of active or inactive are those of the source. The rule behind the calls is not given here.
test: High Content Assay for Compounds that inhibit the Assembly of the Perinucleolar Compartment:Cell Migration SAR; conditions: PC3M 3D collagen invasion, Hoechst imaging, 5 d
Text: The perinucleolar compartment (PNC) is a non-membrane-bound nuclear subdomain that is associated with but structurally distinct from the nucleolus. The PNC is a heritable trait, in which the number of PNCs per cell in daughter cells often mimics that of their mother cells. The PNC is heterogeneous in shape, is stable through interphase, disassembles during mitosis, and reassembles in early G1. The PNC is concentrated with newly synthesized RNA polymerase III (pol III) RNAs (MRP RNA, RNAse P H1 RNA, hY RNAs[hY1, 2, 5], Alu RNA, and SRP [7SL] RNA) and RNA binding proteins (nucleolin, PTB, CUG-BP, KSRP, Raver1, Raver2, and Rod). […] In collaboration between Sui Huang from Northwestern University and the NCGC, a high content assay was developed and screened. The hits were then tested in follow-up assays. High-content tumor cell migration assays in 3-dimensional extracellular matrices are powerful tools for modeling and understanding the biology of this critical step in the process of metastasis. However, most of the available methods are not amenable to the throughput required by studies of comparative pharmacology or small scale screening. For this reason, we worked with BellBrook Labs(R) to test our compounds in their automated high-content tumor cell invasion assays.[35] […]

| Compound | Potency |
| --- | --- |
| N=c1c2c(-c3ccccc3)c(-c3ccccc3)n(Cc3ccccc3)c2ncn1C1CCC(O)CC1 (stereo unspecified) | 3.98 µM (active) |

Source: PubChem BioAssay AID588738 (National Center for Advancing Translational Sciences (NCATS), 2011)
